Data on 20 compounds can be found in PubChem BioAssay (Tox21).

Where a structure was tested more than once in an assay, its records may differ in their call. The source made the active and inactive calls. A call without a number means that no potency is given here. Calls come from the whole dose curve.
Potency is the fitted concentration of half-maximal effect.

For this experiment, the target named is Androgen receptor (Homo sapiens) (UniProt P10275). The experiment is described as follows: qHTS assay to identify small molecule agonists of the androgen receptor (AR) signaling pathway in the presence of an antagonist (AID 1259381). Note: nearly all actives have a fitted effect of over 15% in size. To be noted: MDA-kb2 MMTV-luciferase, AR agonist + nilutamide, 16 h; series mostly up to 92.4 µM; activation: at the top concentration. From the text: National Center for Advancing Translational Sciences [NCATS] NIH Chemical Genomics Center [NCGC] U.S. Environmental Protection Agency [EPA] National Institutes of Environmental Health Sciences [NIEHS] National Toxicology Program [NTP] Assay overview: Androgen receptor (AR) is an important member of nuclear receptor family. Its signaling plays a critical role in AR-dependent prostate cancer and other androgen related diseases. Considerable attention has been given in the past decades to develop methods to study and screen for the environmental chemicals that have the potential to interfere with metabolic homeostasis, reproduction, developmental and behavioral functions. Therefore AR binding assay for screening against androgen agonists and antagonists can be used to identify potential endocrine disruptors. MDA-kb2 cells (from ATCC, deposited by Wilson et al.) are human breast carcinoma cells that were stably transfected with a luciferase reporter gene under control of the MMTV promoter that contains response elements for both androgen receptor (AR) and glucocorticoid receptor (GR). This particular screening for measuring luciferase reporter gene activity using MDA-kb2 cells against Tox21 10K library compounds is a confirmation study on agonist mode screening in the presence of AR-antagonist compound (Nilutamide) at 3.0uM final concentration.
Chain of Androgen receptor (Homo sapiens) (P10275 whole entry, looked up): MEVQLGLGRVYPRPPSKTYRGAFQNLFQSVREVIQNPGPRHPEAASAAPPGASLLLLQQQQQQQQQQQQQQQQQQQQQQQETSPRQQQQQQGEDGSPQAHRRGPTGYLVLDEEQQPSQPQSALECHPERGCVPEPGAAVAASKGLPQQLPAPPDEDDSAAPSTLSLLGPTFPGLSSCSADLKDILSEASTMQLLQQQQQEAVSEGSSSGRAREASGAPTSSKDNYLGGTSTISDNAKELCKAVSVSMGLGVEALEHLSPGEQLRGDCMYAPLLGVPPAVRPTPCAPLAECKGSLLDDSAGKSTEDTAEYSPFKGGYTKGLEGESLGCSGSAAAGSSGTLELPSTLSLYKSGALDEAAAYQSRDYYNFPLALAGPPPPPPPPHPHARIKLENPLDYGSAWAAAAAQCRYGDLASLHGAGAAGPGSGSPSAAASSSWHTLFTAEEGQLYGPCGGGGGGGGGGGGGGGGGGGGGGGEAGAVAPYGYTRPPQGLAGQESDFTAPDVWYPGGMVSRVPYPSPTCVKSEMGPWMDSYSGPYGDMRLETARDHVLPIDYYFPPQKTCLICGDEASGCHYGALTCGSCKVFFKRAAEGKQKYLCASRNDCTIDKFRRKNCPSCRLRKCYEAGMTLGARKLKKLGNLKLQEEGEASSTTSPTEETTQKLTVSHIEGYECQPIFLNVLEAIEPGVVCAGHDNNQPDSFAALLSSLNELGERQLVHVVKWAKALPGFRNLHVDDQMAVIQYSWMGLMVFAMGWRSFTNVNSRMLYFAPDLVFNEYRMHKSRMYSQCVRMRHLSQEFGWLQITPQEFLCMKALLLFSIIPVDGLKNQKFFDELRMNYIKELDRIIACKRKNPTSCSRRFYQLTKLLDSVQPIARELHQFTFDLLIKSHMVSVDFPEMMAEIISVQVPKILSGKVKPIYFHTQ
Assay Protocol Summary: MDA-kb2 cells (cells cultured without CO2) were dispensed at 3,000 cells/well in 4uL of culture medium into white wall/solid-bottom 1536-well plates (Corning Life Sciences, Corning, NY) using a Multidrop Combi (Thermo Fisher Scientific Inc., Waltham, MA) dispenser. The assay plates were incubated at 37C and 0% CO2 for 5hr. One uL of 3.0uM (final concentration) Nilutamide or assay buffer was added using two separate tips of Flying Reagent Dispenser (FRD, Aurora Discovery, San Diego, CA). Then 23nL of compounds dissolved in DMSO at 15 concentrations and positive controls were transferred to the assay plates using a Pintool station (Wako, San Diego, CA). The assay plates were incubated at 37C and 0% CO2 for 16hr. For luciferase read, 4uL/well ONE-Glo reagent (Promega Corporation, Madison, WI) was added to each well of the assay plates using FRD. After 30min incubation at room temperature, the luminescence signal was measured using a ViewLux plate reader (PerkinElmer, Shelton, CT).
(In qHTS, concentration-response curves come from the screen itself.)
As for `O=C(O)c1cc(-c2ccccc2)nc2ccccc12`, the Potency is 55.1 µM (active) and inactive.

As for `CC(C)(CO)COC(=O)C(C)(C)CO`, the Potency entry is “inactive”.

Take `Oc1ccc(OCc2ccccc2)cc1`: the Potency entry was “inactive”.

Take `C[C@@H]1O[C@@H](OC[C@H]2O[C@@H](Oc3c(-c4ccc(O)c(O)c4)oc4cc(O)cc(O)c4c3=O)[C@H](O)[C@@H](O)[C@@H]2O)[C@H](O)[C@H](O)[C@H]1O`: the Potency result is “inactive”.

In the case of `Oc1ccc2ccccc2c1`, the Potency result was “inactive”.

Turning to `O=C1CCCCC1`, the Potency entry was “inactive”.

Take `Nc1cc(-c2ccncc2)c[nH]c1=O`: the Potency entry is “inactive”.

For the compound `O=c1c(-c2ccc(O)cc2)coc2cc(O)ccc12`, the “activation” value is 6.73% (inactive).

With `Nc1nc2ncc(CNc3ccc(C(=O)N[C@@H](CCC(=O)O)C(=O)O)cc3)nc2c(=O)[nH]1`, the Potency result is “inactive”.

For `O=[N+]([O-])c1cc(N(CCO)CCO)ccc1NCCO`, the Potency entry was “inactive”.

With `Cc1ccc(C)c(C)c1`, the Potency result is “inactive”.

Turning to `C=CC(=O)OCCCCCCCC(C)C`, the Potency result was “inactive”.

As to `CCc1ccc(O)cc1`, the Potency entry was “inactive”.

For the compound `O=Nc1ccc(O)cc1`, the Potency entry was “inactive”.

With `CCCCCCCCCC(=O)O`, the Potency entry is “inactive”.

As to `CCCCC(CC)C(=O)OCCOCCOCCOC(=O)C(CC)CCCC` (stereo not given), the Potency entry was “inactive”.

As to `OCC1CCCO1` (stereo not given), the Potency entry was “inactive”.

Consider `CCCCC(CC)COC(=O)/C=C\C(=O)OCC(CC)CCCC` (stereo not given), for which the Potency result was “inactive”.

Consider `NCCNCCNCCNCCN`, for which the Potency entry was “inactive”.

For the compound `Cc1cc(=O)[nH]c(C(C)C)n1`, the Potency result is “inactive”.
